Compound activity deposited in PubChem by Broad Institute.
MITF act: MITF TRPM1 promoter activation in melanoma cells. SK-MEL-5 TRPM1-promoter luciferase, 24 h; % of positive control, neutral wells = 0. activation, % at 12.5 µM. 300,000 compounds, 0.75% hits. AID 588334;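 active means mean activation of at least 80% with every replicate also reaching 80%; inconclusive means mean reaches 80% but some replicate falls short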;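 further: 0% = neutral control wells and 100% = parthenolide positive control wells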
Vif inh: blocks HIV Vif function. 340,000 compounds, 0.35% hits. AID 602346. inhibition, % at 7.49 µM. HEK293T cells, Vif self-association by quenched fluorescence, imaging, 24 h; in the data active means inhibition above about 50%, passing the limit was not always enough; inconclusive means no clear call, values can overlap the other calls; inactive means below about 31%
PvdQ inh: P. aeruginosa PvdQ acylase inhibition | inhibition, % at 10 µM | 340,000 compounds, 0.063% hits | AID 488965 | purified PvdQ acylase, fluorescence plate reader; in the data active means inhibition above about 30%, passing the limit was not always enough; inconclusive means no clear call, values can overlap the other calls;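 further: 0% = vehicle neutral wells and 100% = reference inhibitor wells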
esBAF inh: SWI/SNF esBAF complex inhibition. 350,000 compounds, 2% hits. reporter increase, % at 12.5 µM. mouse ES cells, Bmi1-luciferase knock-in reporter, 24 h; 100% = twice the neutral-well signal; in the data active means activation above about 40%; inconclusive means no clear call, values can overlap the other calls;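 further: 0% = median of the plate's neutral control wells and 100% = double that signal; a rise in the Bmi1 reporter signal indicates esBAF inhibition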
Glyco luc inh: blocks N-linked glycosylation in D54 reporter cells. D54 ERlucT glycosylation luciferase reporter, 24 h; percent of 100 nM tunicamycin response. reporter increase, % at 12.5 µM. 360,000 compounds, 0.23% hits. AID 588692;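 active means mean luciferase reporter signal, scaled so untreated is 0 and the glycosylation-blocking control 100, at or above a set limit in every replicate; inconclusive means mean reaches the limit but not every replicate does; inactive means mean below the limit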;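 further: luciferase carries N-glycosylation sites so blocking glycosylation raises the light; 0% = median of neutral control wells and 100% = median of 100 nM tunicamycin wells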
Wnt bcat act: activates Wnt/beta-catenin signaling in a reporter cell assay. activator, plate reader. activation, % at 9.35 µM. 300,000 compounds, 1.2% hits. AID 743398; in the data active means activation above about 30%, passing the limit was not always enough; inconclusive means no clear call, values can overlap the other calls;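 further: 0% = neutral control wells and 100% = positive control wells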
* = called active by the depositor; i = inactive; ? = inconclusive; . = no result given. Only some compounds are listed: those with a hit (about 2.9% of all), similar ones and a draw of the others.

SMILES | MITF act | Vif inh | PvdQ inh | esBAF inh | Glyco luc inh | Wnt bcat act
Nn1c(CSc2nc3ccccc3o2)nnc1CSc1nc2ccccc2o1 | -8 | . | -3 | -6 | 2 | -2
CN(C)CCCNc1cc(C(C)(C)C)nc2c(-c3ccccc3)cnn12 | . | 15 | -14 | . | -6 | 43*
CCCn1nnc(NC(=O)C(c2ccccc2)c2ccccc2)n1 | . | 50* | -19 | -2 | 0 | -1
Cc1nn(-c2ccccc2)c(/N=C/c2ccccc2O)c1-c1ccccc1 | 56 | -1 | -8 | . | 2 | 129*
C[C@@H]1CN([C@@H](C)CO)C(=O)c2cc(-c3cccc(C#N)c3)cnc2O[C@@H]1CN(C)C(=O)c1cnccn1 | . | . | . | -6 | . | .
COc1ccc(C(=O)NC(=C(Cl)Cl)S(=O)(=O)c2ccc(C)cc2)cc1 | 4 | 7 | -7 | . | 27* | 3
C[C@H]1CN([C@@H](C)CO)C(=O)c2cccc(NS(C)(=O)=O)c2O[C@@H]1CN(C)Cc1ccc(C(F)(F)F)cc1 | . | . | . | -4 | . | .
O=C(COC(=O)c1cccc(N2C(=O)C3CC=CCC3C2=O)c1)c1ccccc1 (stereo not given) | 26 | 11 | -8 | 26 | -3 | 6
O=C(NC1CCCCCC1)C(=S)NC1CCCCC1 | 64 | -3 | -17 | . | -1 | 33*
Fc1cccc(NCc2cn3ccccc3n2)c1 | . | 19 | -10 | 60* | -4 | .
CCc1ccc2nc3nc(C)cc(C)c3c(N)c2c1 | 18 | . | -18 | 0 | 85* | 0
CC(=O)Nc1cccc(Oc2ccc(-c3noc(C)n3)cc2)c1 | 56 | -3 | -2 | 72* | -1 | 27
CCn1ccc(C(=O)Nc2ccccc2Cl)n1 | 85* | 23 | 4 | . | -5 | .
Cc1cccc(-n2c(C)cc(C(=O)NC3CCCCC3)c2C)c1 | 63 | 1 | 3 | 16 | 2 | 21
C[C@@H](NC(=O)C[C@@H]1CC[C@H]2[C@@H](COC[C@@H](O)CN2C(=O)Nc2cccc(Cl)c2)O1)c1ccccc1 | . | . | . | 3 | . | .
CN1CCN(C(=O)C[C@H]2CC[C@H](NC(=O)c3ccc4c(c3)OCO4)[C@H](CO)O2)CC1 | . | . | . | 0 | . | .
CC(=O)c1c(C)[nH]c(C(=O)Nc2ccccc2N2CCOCC2)c1C | -6 | -1 | 17 | 0 | 9 | -2
COc1cccc(-c2nc3ccc([N+](=O)[O-])cc3o2)c1 | 54 | -4 | -19 | . | -4 | 12
N#C/C(=C(/O)c1cccc(F)c1)c1nc2ccccc2s1 | 52 | -9 | 7 | . | -2 | 34*
COc1ccc(-c2nc(-c3ccncc3)no2)c(OC)c1 | 10 | -3 | 23 | -44 | -18 | 11
C[C@@H]1CCCCO[C@@H](CN(C)Cc2ccccc2)[C@@H](C)CN([C@@H](C)CO)C(=O)c2cc(NC(=O)Nc3ccccc3)ccc2O1 | . | . | . | 0 | . | .
Cc1cc(NC(=O)c2ccc([N+](=O)[O-])cc2Cl)no1 | 23 | -10 | 40* | 26 | -1 | ?
Cn1cncc1C#Cc1ccc2cc(CCO)oc(=O)c2c1 | 23 | -3 | -16 | 10 | 0 | 0
Cc1cccc(NC(=O)c2onc3c2CCCC3)c1C | 86* | -1 | 8 | 51* | 1 | .
CCCOc1ccc(-c2c(C(=O)N/N=C/c3ccc(C)cc3)nnn2-c2nonc2N)cc1 | . | 54* | . | -4 | 2 | 0
SMILES | MITF act | Vif inh | PvdQ inh | esBAF inh | Glyco luc inh | Wnt bcat act
Cc1cc(NC(=O)c2sc3ccccc3c2O)no1 | 10 | -7 | -22 | 29 | -1 | 34*
COc1ccc(-c2nc(C#N)c(NCc3ccco3)o2)cc1 | 30 | -2 | -14 | 39 | 10 | 14
CC1CCCN(C(=O)c2ccc(Cl)c(S(=O)(=O)N3CCCCCC3)c2)C1 (stereo not given) | 16 | . | -15 | 58* | -3 | 5
CCOC(=O)c1ccc(NC(=O)N2CCCCCC2)cc1 | 98* | . | 0 | 17 | -4 | 37*
CN(C)CCNc1cccc2sc3ccc(O)cc3c(=O)c12 | . | 2 | . | . | 107* | 5
CC(C)CC1NC(=O)N(CC(=O)c2ccc3c(c2)OCCO3)C1=O (stereo not given) | . | 0 | 7 | 29 | -8 | 33*
C[C@@H]1CN([C@@H](C)CO)C(=O)c2cc(C#CC3CC3)cnc2O[C@H]1CN(C)C(=O)Nc1ccccc1 | . | . | . | 0 | . | .
Cc1ccc(-c2nnc(-c3cccnc3)o2)cc1 | ? | 1 | 13 | 20 | -2 | 27
O=C(NNC(=O)c1cccc2ccccc12)c1ccc(Cl)cc1Cl | 18 | -3 | -7 | 61* | -1 | -6
Fc1ccc(CNc2ccn3nc(-c4ccccc4)cc3n2)cc1 | . | -2 | . | 64* | 3 | -2
CCCc1cc(C(=O)Nc2cccc(Cl)c2C)no1 | 50 | 1 | 13 | 58* | 0 | 14
CCc1cccc2c(C(=O)COC(=O)c3nccnc3N)c[nH]c12 | 31 | -1 | -5 | 79* | 1 | 11
Cc1cc(/C=C(\C#N)c2nc3ccccc3[nH]2)c(C)n1C | 63 | -7 | -12 | . | 6 | 84*
C[C@H](CO)N1C[C@H](C)[C@H](CN(C)Cc2ccc(C(=O)O)cc2)OCCCC[C@H](C)Oc2ccc(NS(=O)(=O)c3ccc(F)cc3)cc2C1=O | . | . | . | 2 | . | .
CC(=O)Nc1ccc(NC(=O)C2CCCCC2C(=O)O)cc1 (stereo not given) | 8 | 0 | -13 | . | 1 | -3
O=C(NCCc1cnn(-c2ccccc2)c1)c1cc(COc2c(F)cccc2F)on1 | 46 | 0 | 9 | . | -2 | 38*
O=C(N/N=C/C=C/c1ccccc1[N+](=O)[O-])c1ccncc1 | . | -2 | -12 | . | -4 | -1
O=C(COc1ccccc1)N1CCc2ccccc21 | 34 | 3 | 2 | . | -1 | .
CC(OC(=O)c1ccco1)C(=O)Nc1nc(-c2ccccc2)cs1 (stereo not given) | 89* | 3 | -8 | 48* | -3 | 7
O=c1c2c3c(sc2nc2n1CCCCC2)CCCC3 | . | -1 | 1 | 50* | -1 | 39*
N/C(=N\OC(=O)c1ccc2c(c1)OCO2)c1ccncc1 | 55 | -4 | -8 | 31 | -1 | 55*
Cc1sc(NC(=S)NC(=O)CCc2ccccc2)c(C(N)=O)c1C | -23 | 125* | 4 | -10 | 18 | -30
Cc1noc(C)c1NC(=O)NCC[C@H]1CC[C@@H](NC(=O)c2ccncc2)[C@H](CO)O1 | . | . | . | -5 | . | .
Fc1ccccc1-c1nc(-c2ccncc2)no1 | . | -5 | -6 | ? | -7 | 55*
COc1ccc2nc3sc(C(=O)N4CCN(C)CC4)cc3cc2c1 | 15 | -1 | -3 | 34 | 2 | .
CO[C@@H]1CN(C)C(=O)c2ccc(NC(C)=O)cc2OC[C@@H](C)N(C(=O)c2ccccn2)C[C@H]1C | . | . | . | -6 | . | .
